In PubChem BioAssay AID687014 (The Scripps Research Institute Molecular Screening Center, 2013):
The campaign covered roughly 370,000 compounds. About 6,800 (1.8%) were called active. This excerpt belongs to a sample that is enriched for actives. Values without a mark were called inactive.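 Rule for the calls: active = activation above a cutoff set at the mean of all screened compounds plus 3 SD (cut at about 10% in these data); inactive = the rest.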

system: Nuclear hormone receptor DAF-12 (Heterodera glycines), GAL4 fusion; test: hgDAF-12 GAL4 fusion reporter activation – cell-based, luminescence, HEK293, UAS-luciferase, primary screen (AID 687014); conditions: HEK293 GAL4-hgDAF12 UAS-luciferase reporter, agonist luminescence; at 6.8 µM; active compounds read high; normalized to butyrate control;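 note: 0% = DMSO wells and 100% = sodium butyrate wells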

Q: `CCOC(=O)c1cc(-c2ccc(Cl)s2)nc2c1c(C)nn2C` was tested. Which activation did it give?
A: Its activation is -0.72%.

Q: With `O=S(=O)(c1ccc2c(c1)OCCCO2)N1CCN(S(=O)(=O)c2c(F)cccc2F)CC1` as the compound, how does the activation read?
A: Its activation is 3.46%.

Q: For `O=C(N1CCOCC1)N1CC[C@H]2[C@H](CCCN2Cc2ccc(F)cc2)C1`, which activation is on record?
A: The activation was -0.84%.

Q: `CC(C)N1CCCCC(NC(=O)c2ccc3ccccc3c2)C1=O` (stereo not drawn) was tested. Which activation did it give?
A: The activation was -0.24%.

Q: `COc1ccc(CNC(=O)COC(=O)c2c(C)nn(-c3ccccc3)c2C)cc1OC` was tested. Which activation did it give?
A: Its activation is -3.17%.

Q: With `Cc1ccnc(N2C(=O)c3ccc([N+](=O)[O-])cc3C2=O)c1` as the compound, how does the activation read?
A: Its activation is 0.65%.

Q: How did the activation turn out when `CCOC(=O)c1ccc2c(c1)nc(C)n2CC` was run?
A: Its activation is 12.8% (active).

Q: How did the activation turn out when `Cc1ccsc1C(=O)NCCc1ccco1` was run?
A: Its activation is 8.62%.

Q: Which activation does the source give for `NC(=O)C1(Nc2ccc(-c3ccccc3)cc2)CCCC1` here?
A: Its activation is 0.26%.

Q: Which activation does the source give for `O=C(NCc1ccco1)c1ccc(NS(=O)(=O)c2cccc([N+](=O)[O-])c2)cc1` here?
A: The activation was 0.98%.

Q: For `O=C(NCc1ccccc1)[C@@H]1CCCN1C(=O)[C@H]1CCCN1C(=O)c1cccc(Cl)c1`, which activation is on record?
A: Its activation is 2.12%.

Q: How did the activation turn out when `O=C(C(=O)N1CCC(CNS(=O)(=O)Cc2ccccc2)CC1)c1cc2ccccc2o1` was run?
A: Its activation is -2.92%.

Q: With `Cc1ccc(-n2ncc3c(=O)n(-c4ccc(C)c(C)c4)c(-c4ccco4)nc32)cc1` as the compound, how does the activation read?
A: Its activation is 3.84%.

Q: How did the activation turn out when `CN(C)c1ccc(-c2nnc(-c3cccnc3)o2)cc1` was run?
A: Its activation is 10.8% (active).

Q: How did the activation turn out when `COc1ccc(-c2ccc3c(n2)CCCN3S(=O)(=O)c2ccc(C)cc2)cc1` was run?
A: The activation was 1.42%.

Q: With `COc1ccc(C2CC=C(C(=O)O)C(c3ccccc3F)N2S(=O)(=O)c2ccc(C)cc2)cc1OC` (stereo not drawn) as the compound, how does the activation read?
A: Its activation is 3.93%.

Q: How did the activation turn out when `N#Cc1ccc(OC[C@@H](O)CN2CCC(C(O)(c3ccccc3)c3ccccc3)CC2)c(F)c1` was run?
A: The activation was -0.04%.

Q: How did the activation turn out when `NC(=O)c1nnsc1-c1ccc(-c2snnc2C(N)=O)cc1` was run?
A: Its activation is 2.87%.

Q: With `Cc1ccc(C(=O)O/N=C(\N)c2ccccn2)cc1Cl` as the compound, how does the activation read?
A: The activation was 4.09%.

Q: For `C/C(=C(\C#N)C(=O)NCCCN1CCOCC1)N(C)C`, which activation is on record?
A: Its activation is -0.63%.

Q: For `CCOc1ccc(S(=O)(=O)NCC2CCCO2)cc1` (stereo not drawn), which activation is on record?
A: The activation was -0.13%.

Q: For `CN(Cc1nc2ccc(F)cc2[nH]1)Cc1nc(CC2CC2)no1`, which activation is on record?
A: Its activation is -0.98%.

Q: With `CC(C)(C)c1csc(NC2=NS(=O)(=O)c3ccccc32)n1` as the compound, how does the activation read?
A: The activation was 19.4% (active).

Q: How did the activation turn out when `COc1ccc(CC(=O)Nc2cc(S(=O)(=O)N3CCCCC3)ccc2N2CCN(C)CC2)cc1` was run?
A: Its activation is -1.77%.

Q: Which activation does the source give for `COc1cccc(N(C(=O)C2COc3ccccc3O2)C(C(=O)NC2CCCCC2)c2ccc(O)cc2)c1` (stereo not drawn) here?
A: The activation was 0.49%.

Q: With `C/C(CC(=O)NC(C)(C)C)=N\NC(=O)c1ccco1` as the compound, how does the activation read?
A: Its activation is 12.8% (active).

Q: For `Cc1cc(C)c2nc(NC(=O)C3CCCO3)sc2c1` (stereo not drawn), which activation is on record?
A: The activation was 11.9% (active).

Q: Which activation does the source give for `O=[N+]([O-])c1cc(C(F)(F)F)ccc1NN=C1CCCC1` here?
A: The activation was 0.04%.

Q: With `O=c1[nH]c(CCl)nc2cc(-c3ccc(Cl)cc3)sc12` as the compound, how does the activation read?
A: The activation was 12.9% (active).

Q: For `Nc1[nH]c(C(=O)c2ccccc2)c(-c2ccncc2)c1C(=O)NCc1cccc2ccccc12`, which activation is on record?
A: The activation was -0.47%.

Q: For `C=CCN1C(=O)[C@@H](CC(=O)NCCCOCCCC)[C@]2(C(=O)OCC)CCCCC/C=C/12`, which activation is on record?
A: The activation was -2.8%.

Q: How did the activation turn out when `O=C(CCc1c[nH]c2ccccc12)NCCOc1ccccc1` was run?
A: The activation was 3.15%.

Q: With `CC1CCCN(c2ccc(C(=O)NCCc3ccccc3)cn2)C1` (stereo not drawn) as the compound, how does the activation read?
A: Its activation is 18.4% (active).

Q: With `CCOC(=O)[C@]12CCCC3=C1N(CCC3)C(=O)[C@@H](CC(=O)N1CCSCC1)C2` as the compound, how does the activation read?
A: Its activation is -0.16%.

Q: `Fc1ccc(-c2ccc(CNCc3ccccn3)o2)cc1Cl` was tested. Which activation did it give?
A: The activation was -0.65%.

Q: For `c1ccc(-c2csc(N3CCc4ccccc4C3)n2)cc1`, which activation is on record?
A: The activation was 4.55%.

Q: `O=C(COC(=O)c1ccco1)Nc1ccc(Cl)cn1` was tested. Which activation did it give?
A: Its activation is 0.37%.

Q: For `CCCC(=O)NC(=S)Nc1ccc(CN2CCOCC2)cc1`, which activation is on record?
A: The activation was 0%.

Q: Which activation does the source give for `O=C(NC1CCC1)c1ccc(C#CC2CC2)cn1` here?
A: Its activation is 14.1% (active).

Q: `CS(=O)(=O)Nc1ccc(C(=O)N2CCCC2)cc1` was tested. Which activation did it give?
A: Its activation is -0.04%.

Q: With `O=C(NNC(=S)NC1CCCCC1)c1ccccc1Cl` as the compound, how does the activation read?
A: The activation was -1.15%.

Q: For `COc1ccc(NC(=O)CN(Cc2ccccc2)S(C)(=O)=O)cc1OC`, which activation is on record?
A: The activation was 0.79%.

Q: For `CN1CCN(CCNC(=O)Nc2ccccc2[N+](=O)[O-])CC1`, which activation is on record?
A: Its activation is 0.56%.
